# Source: PubChem BioAssay (NCATS)
# Records with an inconclusive call do not appear. Entries that show only a call come without a potency. The source made the active and inactive calls. Unless noted, calls follow the shape of the full dose curve. Square brackets hold non-standard residues; d marks the D form. Peptide text beside a SMILES is read from it. ξ: configuration not given here. d(hArg(Et2)) = CCN=C(NCC)NCCCC[C@@H](N)C(=O)O; hArg(Et2) = CCN=C(NCC)NCCCC[C@H](N)C(=O)O; Phe(4-Cl) = N[C@@H](Cc1ccc(Cl)cc1)C(=O)O; ξ2Nal = NC(Cc1ccc2ccccc2c1)C(=O)O; 3Pal = N[C@@H](Cc1cccnc1)C(=O)O; ξP = O=C(O)C1CCCN1
# Key:
# [1] = Primary qHTS for inhibitors of SARS-S pseudo-typed particle cell entry (AID 1479145); settings: outcome: dose series up to 57.1 µM unless noted; also: nearly all actives have a fitted effect of over 45% in size; also: potency is read from the fitted curve at half-maximal effect
# [2] = Primary qHTS for Huh7 cytotoxicity: counterscreen for inhibitors of MERS-S pseudotyped particle cell entry (AID 1479147); settings: outcome: dose series up to 57.1 µM unless noted; also: potency is read from the fitted curve at half-maximal effect
# [3] = Primary qHTS for inhibitors of MERS-S pseudo-typed particle cell entry (AID 1479149); settings: outcome: dose series up to 57.1 µM unless noted; also: nearly all actives have a fitted effect of over 60% in size; also: potency is read from the fitted curve at half-maximal effect
# [4] = Primary qHTS for Vero E6 cytotoxicity: counterscreen for inhibitors of SARS-S pseudo-typed particle cell entry (AID 1479150); settings: outcome: dose series up to 57.1 µM unless noted
# [5] = VSVG counterscreen qHTS to identify inhibitors of SARS-CoV-2 cell entry (AID 1645847); also: potency is read from the fitted curve at half-maximal effect; nearly all actives have a fitted effect of over 65% in size
# How it was run: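 HEK293-ACE2 cells (Expi293F stably expressing human ACE2) were pretreated with compound for 1 h at 37 °C, then infected with MLV-based VSV-G pseudotyped particles for 48 h. Luciferase luminescence was normalized to VSV-G PP and bald PP wells.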
# [6] = Primary qHTS to identify inhibitors of SARS-CoV-2 cell entry (AID 1645846); settings: SARS-CoV-2 pseudovirus cell entry assay, luminescence; activity change, negative = inhibition: at 57.1 µM (top of the series) unless noted; also: nearly all actives have a fitted effect of over 45% in size; also: potency is read from the fitted curve at half-maximal effect
# How it was run: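 Luminescence readout (Bright-Glo luciferase) 48 h after pseudoparticle addition. HEK293-ACE2 cells, 1500/well; compound pre-incubation 1 h; Normalized to spike PP and bald PP.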
# [7] = target: Glutathione peroxidase 1 (Homo sapiens) (UniProt P07203); assay: Primary qHTS Assay for Inhibitors of Recombinant Selenoprotein Glutathione Peroxidase 1 (GPX1) (AID 1845191; active = well fitted inhibition curve with a large enough effect; also: nearly all actives have a fitted effect of over 65% in size)
# Sequence of Glutathione peroxidase 1 (Homo sapiens) (P07203 whole entry, looked up): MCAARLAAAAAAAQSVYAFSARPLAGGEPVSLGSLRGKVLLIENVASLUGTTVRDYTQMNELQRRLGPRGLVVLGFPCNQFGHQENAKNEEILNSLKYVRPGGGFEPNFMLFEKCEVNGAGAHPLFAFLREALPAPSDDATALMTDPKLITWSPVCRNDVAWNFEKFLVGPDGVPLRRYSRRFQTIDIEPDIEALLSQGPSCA
# How it was run: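 GPX1 10 nM, GR 100 nM, GSH 1 mM, NADPH 0.5 mM, CHP 0.5 mM (final). 30-min cpd preincubation, RT. Ex340/Em450 read t=0, t=15 min.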
# [8] = target: Phospholipid hydroperoxide glutathione peroxidase GPX4 (Homo sapiens) (UniProt P36969); assay: Primary qHTS Assay for Inhibitors of Recombinant Selenoprotein Glutathione Peroxidase 4 (GPX4) (AID 1845192; active = well fitted inhibition curve with a large enough effect; also: nearly all actives have a fitted effect of over 65% in size)
# Sequence of Phospholipid hydroperoxide glutathione peroxidase GPX4 (Homo sapiens) (P36969 whole entry, looked up): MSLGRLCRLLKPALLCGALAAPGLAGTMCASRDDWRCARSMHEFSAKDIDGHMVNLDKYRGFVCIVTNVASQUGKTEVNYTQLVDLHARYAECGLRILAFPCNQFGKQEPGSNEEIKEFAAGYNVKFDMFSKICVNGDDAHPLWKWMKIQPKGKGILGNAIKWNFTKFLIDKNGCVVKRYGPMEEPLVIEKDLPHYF
# How it was run: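 qHTS, GR-coupled: GPX4 200 nM + cpd 30 min RT → GSH 1 mM, NADPH 0.5 mM, GR 100 nM → CHP 0.5 mM start; fluor 340/450 at t0 and t15 min; no-enzyme wells as control.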
# [9] = Cytotoxicity counterscreen for inhibitors of SARS-CoV-2 cell entry (AID 1645845); settings: outcome: dose series up to 57.1 µM unless noted; also: nearly all actives have a fitted effect of over 50% in size; also: potency is read from the fitted curve at half-maximal effect
# How it was run: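 After a 15 min room-temperature ATPLite 1step step, luminescence reflected ATP remaining in HEK293-ACE2 cells exposed to compound for 1 h plus 48 h at 37 C, with percent activity set by cell and no-cell controls.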
# [10] = target: Bile acid receptor (Homo sapiens) (UniProt Q96RI1); assay: qHTS assay for small molecule agonists of farnesoid X receptor signaling (AID 588527); settings: HEK293T FXR-UAS-bla, beta-lactamase ratio, 16 h; stronger effect = higher value
# Sequence of Bile acid receptor (Homo sapiens) (Q96RI1 whole entry, looked up): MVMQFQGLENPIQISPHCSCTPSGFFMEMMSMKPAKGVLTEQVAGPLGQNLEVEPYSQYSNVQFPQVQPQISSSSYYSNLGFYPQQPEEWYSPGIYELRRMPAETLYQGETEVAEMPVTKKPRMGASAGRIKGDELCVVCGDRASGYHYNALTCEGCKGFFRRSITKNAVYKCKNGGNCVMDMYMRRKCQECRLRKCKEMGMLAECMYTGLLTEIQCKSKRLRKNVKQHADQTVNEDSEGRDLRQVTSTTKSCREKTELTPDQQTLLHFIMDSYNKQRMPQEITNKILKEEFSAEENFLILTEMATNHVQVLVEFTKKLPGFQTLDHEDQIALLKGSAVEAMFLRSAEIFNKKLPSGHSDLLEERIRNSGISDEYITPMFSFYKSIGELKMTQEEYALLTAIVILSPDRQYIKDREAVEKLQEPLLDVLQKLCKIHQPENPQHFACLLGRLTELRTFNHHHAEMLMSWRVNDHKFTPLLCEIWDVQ
# How it was run: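 Read-out: beta-lactamase reporter fluorescence with CCF4 substrate in GeneBLAzer FXR-UAS-bla HEK293T cells, after 16 h compound exposure at 37 C. Response scaled between DMSO basal (0%) and chenodeoxycholic acid at 100 uM (100%).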
# [11] = target: Peroxisome proliferator-activated receptor delta (Homo sapiens) (UniProt Q03181); assay: qHTS assay for small molecule agonists of peroxisome proliferator-activated receptor delta signaling (AID 588534)
# Sequence of Peroxisome proliferator-activated receptor delta (Homo sapiens) (Q03181 whole entry, looked up): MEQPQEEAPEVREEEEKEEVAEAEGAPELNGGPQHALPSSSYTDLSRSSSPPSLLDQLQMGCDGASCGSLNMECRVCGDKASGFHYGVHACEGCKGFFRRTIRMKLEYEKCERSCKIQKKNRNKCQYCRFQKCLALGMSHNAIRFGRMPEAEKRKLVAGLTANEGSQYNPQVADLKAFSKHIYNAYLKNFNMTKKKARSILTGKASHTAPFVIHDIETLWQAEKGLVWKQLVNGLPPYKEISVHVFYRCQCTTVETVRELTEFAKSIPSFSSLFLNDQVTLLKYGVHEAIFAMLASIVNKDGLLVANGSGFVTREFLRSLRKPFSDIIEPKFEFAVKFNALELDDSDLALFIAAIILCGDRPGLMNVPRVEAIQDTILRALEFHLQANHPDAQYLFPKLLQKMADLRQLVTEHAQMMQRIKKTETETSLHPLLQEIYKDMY
# How it was run: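 Titration series tested in agonist mode on beta-lactamase reporter cells; 18 hrs at 37 C after a 5 hr pre-incubation. Readout: CCF4 fluorescence, 2 hrs RT. Hill equation gives EC50 and maximal response.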
structure (smiles),measurement,setting,value
CCNC(=NCCCC[C@H](NC(=O)[C@H](CC(C)C)NC(=O)[C@@H](CCCCN=C(NCC)NCC)NC(=O)[C@@H](Cc1ccc(O)cc1)NC(=O)[C@@H](CO)NC(=O)[C@H](Cc1cccnc1)NC(=O)[C@H](Cc1ccc(Cl)cc1)NC(=O)C(Cc1ccc2ccccc2c1)NC(C)=O)C(=O)N1CCCC1C(=O)N[C@H](C)C(N)=O)NCC (stereo partly drawn) (Ac-[ξ2Nal][Phe(4-Cl)][3Pal][dS][dY][d(hArg(Et2))]L[hArg(Et2)][ξP][dA]-NH2),Potency,[1],inactive
same,Potency,[2],inactive
same,Potency,[3],inactive
same,Potency,[4],inactive
same,Potency,[5],0.857 µM (active)
CNC(C)CC1CCCC1 (stereo not drawn),Potency,[1],inactive
same,Potency,[2],inactive
same,Potency,[3],inactive
same,Potency,[4],inactive
same,Potency,[6],inactive
same,Potency,[7],inactive
same,Potency,[8],inactive
O=C(NNCS(=O)(=O)O)c1ccncc1,Potency,[1],inactive
same,Potency,[2],inactive
same,Potency,[3],inactive
same,Potency,[9],inactive
same,"activity change, negative = inhibition",[6],-23.7%
NCCCC[C@H](NC(=O)[C@@H]1CCCN1C(=O)[C@@H]1CSSC[C@H](N)C(=O)N[C@@H](Cc2ccccc2)C(=O)N[C@@H](Cc2ccccc2)C(=O)N[C@@H](CCC(N)=O)C(=O)N[C@@H](CC(N)=O)C(=O)N1)C(=O)NCC(N)=O,Potency,[1],inactive
same,Potency,[2],inactive
same,Potency,[3],inactive
same,Potency,[4],inactive
same,"activity change, negative = inhibition",[6],-27.3%
CC(C)CCCC(C)NC(C)C (stereo not drawn),Potency,[1],inactive
same,Potency,[2],inactive
same,Potency,[3],inactive
same,Potency,[9],inactive
same,"activity change, negative = inhibition",[6],-25.3%
CC(C)(C)C(=O)OCC(=O)[C@H]1CC[C@H]2[C@@H]3CCC4=CC(=O)CC[C@]4(C)[C@H]3CC[C@]12C,Potency,[1],inactive
same,Potency,[2],inactive
same,Potency,[3],inactive
same,Potency,[4],inactive
same,"activity change, negative = inhibition",[6],-13%
COc1ccc(C(=O)Nc2ccccc2CCC2CCCCN2C)cc1 (stereo not drawn),Potency,[1],inactive
same,Potency,[2],inactive
same,Potency,[3],inactive
same,Potency,[4],inactive
same,"activity change, negative = inhibition",[6],-20%
O=CCCCC=O,activation,[10],-2.56% (inactive)
same,outcome,[11],inactive
same,Potency,[1],inactive
same,Potency,[2],inactive
same,Potency,[3],inactive
same,Potency,[4],inactive
C/C(=C\C(=O)OCCCCCCCCC(=O)O)C[C@@H]1OC[C@H](C[C@@H]2O[C@H]2[C@@H](C)[C@H](C)O)[C@@H](O)[C@H]1O,Potency,[1],inactive
same,Potency,[2],inactive
same,Potency,[3],inactive
same,Potency,[4],inactive
same,"activity change, negative = inhibition",[6],-28.4%
CC(=O)Nc1c(I)c(C(=O)O)c(I)c(N(C)C(C)=O)c1I,Potency,[1],inactive
same,Potency,[2],inactive
same,Potency,[3],inactive
same,Potency,[4],inactive
same,"activity change, negative = inhibition",[6],-20.3%
CC[C@H]1CN2CCc3cc(OC)c(OC)cc3C2C[C@@H]1CC1NCCc2cc(OC)c(OC)cc21 (stereo partly drawn),Potency,[1],5.62 µM (active)
same,Potency,[2],17.8 µM (active)
same,Potency,[3],5.62 µM (active)
same,Potency,[4],inactive
same,Potency,[6],1.78 µM (active)
O=C(OCc1ccccc1)c1cccnc1,Potency,[1],inactive
same,Potency,[2],inactive
same,Potency,[3],inactive
same,Potency,[9],inactive
same,"activity change, negative = inhibition",[6],1.27%
CCC(C(=O)O)[C@H]1CC[C@H](C)[C@H]([C@@H](C)[C@H](O)[C@H](C)C(=O)[C@H](CC)[C@H]2OC3(C=C[C@@H](O)[C@]4(CC[C@@](C)([C@H]5CC[C@](O)(CC)[C@H](C)O5)O4)O3)[C@H](C)C[C@@H]2C)O1 (stereo partly drawn),Potency,[1],3.98 µM (active)
same,Potency,[2],7.94 µM (active)
same,Potency,[3],0.891 µM (active)
same,Potency,[9],2.51 µM (active)
same,Potency,[6],0.794 µM (active)
C[C@@H]1O[C@@H](O[C@@H]2/C=C/C=C/C=C\C=C\C[C@H](C)OC(=O)/C=C/[C@H]3O[C@@H]3C[C@H](O)C[C@]3(O)C[C@@H](O)[C@@H](C(=O)O)[C@H](C2)O3)[C@H](O)[C@H](N)[C@@H]1O,"activity change, negative = inhibition",[1],-7.42% [at 11.4 µM] (inactive)
same,"activity change, negative = cytotoxicity",[2],0.894% [at 11.4 µM] (inactive)
same,outcome,[3],inactive [at 11.4 µM]
same,"activity change, negative = cytotoxicity",[4],-4.87% [at 11.4 µM] (inactive)
same,"activity change, negative = inhibition",[6],-12.9% [at 11.3 µM]
CCCCC(=O)O[C@]1(C(=O)COC(C)=O)CC[C@H]2[C@@H]3CCC4=CC(=O)C=C[C@]4(C)[C@H]3[C@@H](O)C[C@@]21C,Potency,[1],inactive
same,Potency,[2],inactive
same,Potency,[3],inactive
same,Potency,[4],inactive
same,"activity change, negative = inhibition",[6],-22.7%
C#C[C@]1(O)CC[C@@H]2[C@@H]3CCC4=CCCC[C@@H]4[C@H]3C(=C)C[C@@]21CC,Potency,[1],inactive
same,Potency,[2],inactive
same,Potency,[3],inactive
same,Potency,[4],inactive
same,"activity change, negative = inhibition",[6],3.84%
O=C1O[C@H]2[C@H](OC(O)[C@@H]2O)[C@@H]1O (stereo partly drawn),Potency,[1],inactive
same,Potency,[2],inactive
same,Potency,[3],inactive
same,Potency,[4],inactive
same,Potency,[6],inactive
